# Compound activity as filed in PubChem BioAssay.
# BoNT-F LC inh – BoNT/F light chain protease inhibitors, primary screen, biochemical, flow cytometry, MLPCN library; Multiplex microsphere protease cleavage assay; inhibition, % at 10 µM; 360,000 compounds, 0.22% hits; AID 588497, 2011; in the data active = inhibition above about 35%, passing the limit was not always enough; inconclusive = no clear call, values can overlap the other calls; also: plate controls were buffer without enzyme for full effect and enzyme alone for no effect
# Anthrax LF inh2 – Bacillus anthracis LF protease inhibitors, primary screen, biochemical, multiplex microsphere, MLPCN library. AID 588501, 2011. 360,000 compounds, 0.12% hits. multiplex microsphere protease cleavage assay. Lethal factor (Bacillus anthracis), P15917. inhibition, % at 10 µM; also: plate controls were buffer without enzyme for full effect and enzyme alone for no effect
# MazF activator – activators of E. coli MazEF toxin-antitoxin RNase, primary screen, biochemical, fluorescence, uHTS; FAM/BHQ RNA-DNA oligo cleavage fluorescence, 5 h; Endoribonuclease toxin MazF (Escherichia coli (strain K12)), P0AE70; 350,000 compounds, 0.32% hits; activation, % at 20 µM; in the data active = activation above about 50%
# Target sequence (P0AE70 whole entry, looked up): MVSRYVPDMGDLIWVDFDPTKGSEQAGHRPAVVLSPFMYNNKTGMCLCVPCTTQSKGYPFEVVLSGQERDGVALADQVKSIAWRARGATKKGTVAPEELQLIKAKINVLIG
# Autofluor counter – counter-screen for toxin protease inhibitors: compound fluorescence; compound autofluorescence counterscreen, microsphere flow cytometry; hits give high values; fluorescence intensity (concentration not given with the values); 360,000 compounds, 3.1% hits; in the data active = fluorescence intensity above about 16000; inconclusive = no clear call, values can overlap the other calls
# SSB-PriA inh – inhibitors of Klebsiella pneumoniae PriA binding to SSB C-terminal tail, primary screen, biochemical, AlphaScreen. PriA–SSB C-terminal tail interaction (Klebsiella pneumoniae). AlphaScreen SSBct-PriA binding, biotinylated peptide. inhibition, % at 33 µM. 430,000 compounds, 0.6% hits. AID 1272365, 2023; in the data active = inhibition mostly above about 37%, no sharp cut-off; inactive = mostly below about 20%;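 also: plate controls were negative control peptide for no effect and reference peptide for full effect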
# BoNT A protease – BoNT/A light chain protease inhibitors, primary screen, biochemical, flow cytometry, MLPCN library. inhibition, % at 10 µM. Botulinum neurotoxin type A light chain protease (Clostridium botulinum A str. ATCC 3502). multiplex microsphere protease substrate cleavage. 360,000 compounds, 0.17% hits; also: plate controls were buffer without enzyme for full effect and enzyme alone for no effect
# Active calls of the source: *; ? = inconclusive; / = no result shown. Only some compounds are listed: those with a hit (about 3.3% of all), similar ones and a draw of the others. Rule as the data show it, unless noted: active = inhibition above about 30%; inconclusive = no clear call, values can overlap the other calls; inactive = below that.
SMILES,BoNT-F LC inh,Anthrax LF inh2,MazF activator,Autofluor counter,SSB-PriA inh,BoNT A protease
CC(C)c1ccc(CN(C(=O)C2COc3ccccc3O2)C2CCS(=O)(=O)C2)cc1 (centres undefined),-5,-5,-12,16571*,-18,-1
Oc1cc(O)cc(/C=C/c2ccc(O)c(O)c2)c1,-16,-2,118*,5597,0,-1
COc1ccc([C@@H](O)CNC(=O)C(=O)Nc2cccc(C(F)(F)F)c2)cc1OC,/,/,/,/,-17,/
O=C(NCCN1CCOCC1)c1cc(-c2ccc(Cl)cc2)on1,-5,-3,4,17467*,-7,?
CN(C)c1nc(SCCOC(=O)COc2ccc(Cl)cc2Cl)nc(N(C)C)n1,10,-4,-7,7528,-37,?
O=C(c1cc(-c2ccc3c(c2)OCO3)on1)N1CCN(c2ccc(F)cc2)CC1,-18,1,-10,12750,-10,-1
O=C(CSc1nnc(CNc2ccc(F)cc2)o1)N1c2ccccc2Sc2ccccc21,0,-3,-12,20080*,18,2
Cc1ccc(C(=O)CSc2nnnn2-c2ccccc2)o1,-1,0,14,4844,5,0
O=c1[nH]c2ccccc2nc1NCCN1CCOCC1,-4,-4,1,2704,-11,0
COc1cc(NC(=O)C2CC(c3cccc(OC)c3OC)=NO2)cc(OC)c1OC (centres undefined),2,-2,0,22158*,-21,3
C=CCN1C(=O)c2cccc3c(N4CCCCC4)ccc(c23)C1=O,14,15,-6,6017,-22,30*
Cc1c(NC(=O)c2n[nH]c(=O)c3ccccc23)c(=O)n(-c2ccccc2)n1C,4,-4,8,21768*,-9,3
Cc1cc(S(=O)(=O)Nc2ccc3c(c2)CN(C(=O)C2CC2)CC3)ccc1F,/,/,/,/,-8,/
CCN(CCCNC(=O)COc1cc(=O)n(C)c2ccccc12)c1ccccc1,1,5,-6,8949,18,2
O=C(c1cc2ccccn2n1)N1CCN(c2cccc(C(F)(F)F)c2)CC1,0,0,-14,20114*,-8,0
O=C(C1CC1)N(Cc1ccco1)c1nc(-c2ccccc2)cs1,-6,-1,5,23051*,-3,-2
COc1ccccc1C(=O)NN=C(C)c1ccc(NC(=O)Cc2ccccc2)cc1,/,/,/,/,-10,/
Cc1cccc2cc(C(c3nnnn3Cc3ccccc3)N3CCN(C)CC3)c(=O)[nH]c12 (centres undefined),1,0,4,19831*,-8,1
Cc1ccc(N2C3=C(C(=O)CC(C)(C)C3)C(c3cn(C)nc3C)C3=C2CC(C)(C)CC3=O)cc1,-14,12,4,20845*,2,29
Cc1cccc(NC(=O)CSc2nnc(Cn3nnc(-c4ccccc4)n3)n2-c2ccccc2)c1,-1,-3,-2,23099*,-2,-1
O=C(NCCn1ccn2nccc12)C1c2ccccc2Oc2ccccc21,/,/,/,/,-13,/
CCC(=O)NCc1ccc2c(c1)cc(C)n2C,/,/,/,/,-6,/
O=C(CNS(=O)(=O)c1ccc2ccccc2c1)OCC(=O)c1ccc(Br)s1,7,-2,-29,18275*,4,5
Cc1ccc(-n2ncc3c(C)nnc(SCC(=O)NCC4CCCO4)c32)cc1C (centres undefined),/,/,/,/,-8,/
Cc1ccc(NCC(O)C(O)C(O)CO)cc1C (centres undefined),-2,-2,-8,20300*,19,1
SMILES,BoNT-F LC inh,Anthrax LF inh2,MazF activator,Autofluor counter,SSB-PriA inh,BoNT A protease
Cc1ccsc1C(=O)Nc1ccc2c(c1)OCCO2,-2,-1,8,2172,-4,0
CC(C)c1ccc(OCC(=O)N2CCN(Cc3nc4ccccc4[nH]3)CC2)cc1,/,/,/,/,-16,/
CSc1ccccc1NC(=O)c1cccn(Cc2cccc(C)c2)c1=O,/,/,/,/,-11,/
Cc1ccccc1Oc1ncccc1C(=O)/C(C#N)=C/N(C)C,-1,-1,-17,23141*,-1,-2
Cc1nccn1-c1ccc(C(=O)Nc2cccc(Cl)c2Cl)nn1,/,/,/,/,2,/
CN1CCN(N=Cc2c(O)n(CCC3=CCCCC3)c(=S)[nH]c2=O)CC1,/,/,/,/,-9,/
C/C(CC(O)c1ccc2ccccc2n1)=N/O (centres undefined),0,-1,-9,20613*,/,1
CCOc1ccc(NC(=O)Cc2cccc3ccccc23)c([N+](=O)[O-])c1,-4,-2,26,2347,4,0
O=C1/C(=C/c2cc([N+](=O)[O-])ccc2Cl)N2CCC1CC2,-2,5,0,16507*,1,0
C1=C(c2sc3ccccc3c2-c2ccc(OCCN3CCOCC3)cc2)CCCC1,-5,-8,1,3907,41*,0
CN(C)c1ccc(/C=C(/NC(=O)c2ccccc2)C(=O)N2CCCC2)cc1,-1,1,59*,6148,-5,0
CC(=O)N1c2ccc(S(=O)(=O)NCCOc3ccc4c(c3)OCO4)cc2CC1C (centres undefined),/,/,/,/,4,/
Cc1ccc(-c2nnc(SCC(=O)OC(C)C)n2N)cc1,3,5,8,9130,-3,1
CC(C)N(C)NC(=S)Nc1ccccc1,-8,-1,-4,2446,-1,0
CC(C)c1ccc(C(O)c2nc3ccccc3n2C)cc1 (centres undefined),?,26,-1,4021,-19,1
COc1ccc(N=C2S/C(=C\c3cc(C)n(C)c3C)C(=O)N2C)cc1,-5,-3,5,2927,39*,0
O=C(NCc1ccccc1F)C1CCN(C(=O)NCc2ccccc2)CC1,-3,-6,-2,17003*,-6,-2
CC(C)Cn1nc(NC(=O)C(C)(C)C)c2cc3ccccc3nc21,-7,4,-3,7060,-48,-1
Cc1ccnc(N2C(=O)OC(C)(C)C2(C)O)c1 (centres undefined),-1,0,3,16787*,-14,0
COc1ccc(CCC(=O)N2CCCN(CCn3nc(C)cc3C)CC2)cc1,/,/,/,/,-6,/
CC(C)CS(=O)(=O)C1CCN(C(=O)CCCC(=O)c2ccccc2)CC1,/,/,/,/,-11,/
Cc1ccc(NS(=O)(=O)c2ccc(NC(=O)c3cccs3)cc2)cc1,-5,-5,74*,2643,-14,1
CCOc1ccc(NC(=S)Nc2ccc3nccnc3c2)cc1,/,/,/,/,33,/
Cc1sc2nc(C)n(/N=C/c3ccccc3)c(=O)c2c1C,-2,-6,6,9196,/,-2
COc1cc2ccccc2cc1C(=O)N(CCN(C)C)c1nc2c(F)cc(F)cc2s1,0,-2,8,6134,10,0
CCOC(=O)c1sc2cccc(Cl)c2c1N,6,0,3,4672,-77,1
